Experimental data reported in PubChem BioAssay AID651919 (Sanford-Burnham Center for Chemical Genomics, 2012).
Values joined by “and” are separate entries in the source; they are usually repeats but may differ in a detail not shown here. Identical values can stand only once.

Target: C-X-C chemokine receptor type 5 (Homo sapiens) (UniProt P32302)
Experiment: antagonism of CXCR6 versus CXCR5 signaling – cell-based, CHO-K1 PathHunter beta-arrestin, luminescence, set 4, selectivity assay for CXCR6 antagonist project, profiling panel (AID 651919)
Details: run 1, at 79 µM (top of the series)

SMILES | inhibition
COc1ccc(C(=O)NC2CC3CCCC(C2)N3CC(=O)Nc2ccc(Cl)cc2)cc1OC (centres undefined) | 0.551%
COc1ccc(NC(=O)CN2C3CCCC2CC(NC(=O)c2cc(OC)cc(OC)c2)C3)cc1 (centres undefined) | 22.9%
O=C(CN1C2CCCC1CC(NC(=O)c1ccc3c(c1)OCO3)C2)Nc1ccccc1 (centres undefined) | 27.8%
COc1cccc(C(=O)NC2CC3CCCC(C2)N3CC(=O)Nc2ccc(C)cc2)c1 (centres undefined) | 44.1%
COc1ccc(C(=O)NC2CC3CCCC(C2)N3CC(=O)Nc2ccc(F)cc2)cc1 (centres undefined) | -9.29%
O=C(CN1C2CCCC1CC(NC(=O)c1ccccc1)C2)Nc1ccccc1 (centres undefined) | 8.48%
COc1cccc(C(=O)NC2CC3CCCC(C2)N3CC(=O)Nc2ccc(Cl)cc2)c1 (centres undefined) | -2.39%
COc1cccc(C(=O)NC2CC3CCCC(C2)N3CC(=O)Nc2ccccc2)c1 (centres undefined) | 10.5%
COc1ccc(NC(=O)CN2C3CCCC2CC(NC(=O)c2ccc4c(c2)OCO4)C3)cc1 (centres undefined) | 21%
COc1cc(C(=O)NC2CC3CCCC(C2)N3CC(=O)Nc2ccc(C)cc2)cc(OC)c1OC (centres undefined) | 2.28%
COc1cc(OC)cc(C(=O)NC2CC3CCCC(C2)N3CC(=O)Nc2ccc(F)cc2)c1 (centres undefined) | 32.4%
COc1ccc(C(=O)NC2CC3CCCC(C2)N3CC(=O)Nc2ccc(F)cc2)cc1OC (centres undefined) | 1.06%
COc1ccc(NC(=O)CN2C3CCCC2CC(NC(=O)c2cccc(OC)c2)C3)cc1 (centres undefined) | 8.8%
COc1cc(C(=O)NC2CC3CCCC(C2)N3CC(=O)Nc2ccccc2Cl)cc(OC)c1OC (centres undefined) | 29.2% and 16%
COc1ccc(C(=O)NC2CC3CCCC(C2)N3CC(=O)Nc2ccc(C)cc2)cc1OC (centres undefined) | 22.7%
COc1ccc(NC(=O)CN2C3CCCC2CC(NC(=O)c2ccc(OC)cc2)C3)cc1 (centres undefined) | -6.48%
COc1ccc(C(=O)NC2CC3CCCC(C2)N3CC(=O)Nc2ccccc2)cc1OC (centres undefined) | 16.5%
COc1cccc(C(=O)NC2CC3CCCC(C2)N3CC(=O)Nc2ccc(F)cc2)c1 (centres undefined) | -4.11%
COc1ccc(NC(=O)CN2C3CCCC2CC(NC(=O)c2cc(OC)c(OC)c(OC)c2)C3)cc1 (centres undefined) | -6.42%
